Assay outcomes (PubChem BioAssay)
NFkB transloc pot = enhancers of NFkB p65 translocation in HUVEC – imaging, IL-1B stimulus, high-content imaging, primary screen; 94,000 tested, 0.3% active; activation, % at 2 µM; AID 819, 2007; HUVEC IL-1B NFkB p65 nuclear translocation imaging;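 active means activation above 40%, about the mean plus 3 SD, also judged a hit on visual image review; inconclusive means activation above 40% but not a hit on visual review; inactive means activation not above 40% and no visual hit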;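 further: percent activation is computed from the nuclear over cytoplasmic p65 intensity ratio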
TNFa cytotox = cytotoxicity in TNFa-stimulated HUVEC, primary screen, cytotoxicity control for VCAM1 expression modulator project, imaging, Hoechst nuclei count; HUVEC TNFalpha-stimulated, Hoechst cell count; cell count reduction, % at 2 µM; 93,000 tested, 0.17% active;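 active means cell count reduction exceeding the screen mean by over 5 SD, scaled to untreated wells per plate, cut at about 78% in these data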;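 further: cells counted after 24 h of TNF alpha exposure following the 1 h pretreatment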
HUVEC tox IL1B = cytotoxicity in IL-1B stimulated HUVEC, primary screen, cytotoxicity control for IL-1B NFkB translocation project, imaging, Hoechst nuclear count, IL-1B stimulus. cell count reduction, % at 2 µM. 94,000 tested, 0.41% active. AID 845, 2007. HUVEC cell count loss;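 active means cell count reduction more than 3 SD above the screen-wide mean, cut at about 70% in these data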
VCAM1 TNFa inh = inhibitors of TNFa-induced VCAM1 expression, primary screen, imaging, HUVEC, TNFa stimulus, immunofluorescence; HUVEC TNFa-induced VCAM-1 immunofluorescence, high-content imaging; inhibition, % at 2 µM; 95,000 tested, 0.48% active;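 active means inhibition above the batch mean plus 3 SD, with images confirmed as a hit by eye, cut at about 37% in these data; inconclusive means inhibition above that limit but hit not confirmed in images; inactive means inhibition not above that limit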
NFkB transloc inh = inhibitors of IL-1B driven NFkB p65 nuclear import, primary screen, imaging, HUVEC, IL-1B stimulus, high-content imaging; inhibition, % at 2 µM; 94,000 tested, 0.43% active; HUVEC IL-1B NFkB p65 nuclear translocation imaging;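 active means inhibition above about 30% together with a positive call from visual inspection of the well image, limit read from the data; inconclusive means inhibition above a set limit but visual check negative; inactive means inhibition not above a set limit, visual check negative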;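 further: nuclear over cytoplasmic p65 intensity ratio measured by imaging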
A number is an active result; - = inactive; ? = inconclusive; . = no result given. The list is not random: actives were taken first. Their share in the collection is about 1.5%.

SMILES	NFkB transloc pot	TNFa cytotox	HUVEC tox IL1B	VCAM1 TNFa inh	NFkB transloc inh
O=C(Cn1c(=O)n(CCCCC(=O)NC2CCCC2)c(=O)c2ccccc21)NCCC1=CCCCC1	-	-	-	-	40
O=S(=O)(NCCSc1nnc(-c2ccco2)n1-c1ccccc1)c1ccccc1	86	-	-	-	-
Cc1c(C(=O)O)c(-c2ccccc2)nn1-c1ccccc1	-	.	95	-	-
O=C(CSc1nnc(-c2ccco2)o1)N1c2ccccc2CCc2ccccc21	-	-	-	-	-
COc1cc(C)c(S(=O)(=O)N2CCN(C)CC2)cc1C	-	-	-	-	-
O=C(NCc1ccc2c(c1)OCO2)c1ccc(=O)[nH]c1	-	-	-	-	-
CC(C)C(=O)c1cc2c(cc1NC(=O)c1ccccc1)OCCO2	-	-	-	-	-
C=CCNC(=S)NNC(=O)c1cccn(Cc2ccc(Cl)cc2)c1=O	-	-	84	-	-
Cc1nccn1CC(O)Cn1c2ccccc2c2ccccc21 (configuration not stated)	46	-	-	-	-
CCOC(=O)c1c(NC(=O)CSc2nnc(-c3ccncc3)n2Cc2ccco2)sc(C(C)=O)c1C	-	-	-	-	38
O=C(c1ccc([N+](=O)[O-])cc1)N(Cc1ccc(Cl)cc1)N1C(=O)CCCC1=O	-	-	-	46.3	-
Cc1ccc2[nH]c(=O)c(CN(Cc3ccccc3)Cc3nnnn3C3CCCC3)cc2c1	-	-	72	-	-
CCOC(=O)CNC(=O)c1cn(C)c(=O)c2cc(OC)c(OC)cc12	-	-	-	-	-
O=C(Nc1ccc2nc(-c3cccs3)[nH]c2c1)c1cccs1	-	-	90	-	-
Cc1sc2ncnc(NCCc3ccc(S(N)(=O)=O)cc3)c2c1C	-	-	-	-	-
COc1ccc(CC(=O)Nc2ccc(-c3nnc(-c4ccccc4)o3)cc2)cc1OC	-	-	-	-	90.8
COc1ccc(S(=O)(=O)N(C)CC(=O)Nc2ccc3c(c2)OCO3)cc1OC	-	-	81	-	-
CC(=O)c1cccc(-n2nnnc2SCC(=O)Nc2cccc(NC(=O)c3ccco3)c2)c1	-	-	-	-	-
Brc1cccc(CN2CCCCCCC2)c1	-	-	-	-	-
COc1ccc(N2C(C)=CS/C2=C(/C#N)c2nnc(N3CCOCC3)n2-c2ccccc2)cc1	46	-	-	-	-
O=C(NC1(C(F)(F)F)NC(=O)N(C2CCCCC2)C1=O)c1cccs1 (configuration not stated)	-	.	-	.	-
CC(C)CC(=O)CN1C(=O)C2(OCCO2)c2ccccc21	-	-	77	-	-
Cc1nc(-c2ccccc2)sc1C(=O)CSc1ccc(F)cc1	-	-	-	-	36
CN1C(=O)CSC1=NC12CC3CC(CC(C3)C1)C2	40.0	-	-	-	-
CCOC(=O)c1c(NC(=O)C(C)N2CCN(C(=O)c3ccco3)CC2)sc2c1CCCC2 (configuration not stated)	-	-	-	-	-
SMILES	NFkB transloc pot	TNFa cytotox	HUVEC tox IL1B	VCAM1 TNFa inh	NFkB transloc inh
Cc1ccc2[nH]c(=O)c(C(c3nnnn3CCc3ccccc3)N3CCOCC3)cc2c1 (configuration not stated)	-	-	-	-	-
COc1ccc(C)cc1NC(=O)C(CCS(C)(=O)=O)NC(C)=O (configuration not stated)	-	-	-	-	-
CCOC(=O)C1=C(O)/C(=C/c2cn(CC(=O)NCC3CCCO3)c3ccccc23)SC1=Nc1ccc(C)cc1 (configuration not stated)	-	-	-	89	-
CCOc1ccc(NC(=O)CSc2nnc(C34CC5CC(CC(C5)C3)C4)n2C)cc1	-	-	-	-	-
Cc1noc(-c2ccccc2OC(=O)c2ccccc2)n1	53.4	-	-	-	-
CC(C)(CO)NC(=O)CCCOc1ccc(Cl)cc1Cl	-	-	-	93	-
CCCCOc1ccc(C(=O)O)cc1	-	-	-	-	-
CC(C)CC1NC(=O)N(CC(=O)N2CCN(S(=O)(=O)c3ccccc3)CC2)C1=O (configuration not stated)	-	-	-	-	-
COc1ccccc1N1CCN(C(=O)COc2ccc(C)cc2Br)CC1	-	-	-	-	-
CC(C)CC1(C)NC(=O)N(CCN2C(=O)c3ccccc3C2=O)C1=O (configuration not stated)	-	-	-	-	-
COc1ccc(-c2nc(-c3ccc(NC(=O)c4ccc(Br)o4)cc3)no2)cc1OC	-	-	-	76.0	-
O=C(CSc1nnc(CNC(=O)c2ccccc2F)o1)c1ccccc1	-	-	-	-	-
CCOC(=O)C1CCN(c2c(NCCN3CCN(c4ccccc4)CC3)c(=O)c2=O)CC1	-	-	-	-	-
N#Cc1nc(-c2cccc3ccccc23)oc1N1CCCCC1	-	-	-	-	-
CC(=O)Nc1c2c(nn1-c1ccc(C)cc1C)CSC2	-	-	-	-	-
O=C(c1ccc(Cl)c(S(=O)(=O)NCc2ccco2)c1)N1CCN(c2ccc(F)cc2)CC1	-	-	-	-	35.6
COc1ccc(O)c(-c2[nH]ncc2C(=O)c2ccccc2C)c1	-	-	-	-	-
COC(=O)C(O)(CC(=O)Nc1ccc(Cl)cc1Cl)C(F)(F)F (configuration not stated)	-	-	-	-	-
Nc1nnc(SCC(=O)NCc2ccc3c(c2)OCO3)s1	-	-	-	93.0	-
O=C(CC1C(=O)NCCN1C(=O)c1ccc(F)cc1)OCc1ccccc1 (configuration not stated)	-	-	92	-	-
O=C(c1ccc(F)cc1)N1CCCCC(Sc2nnc3ccccn23)C1=O (configuration not stated)	-	-	-	-	30
C=CCn1c(SCC(=O)Nc2nnc(CC)s2)nnc1-c1cccnc1	-	-	-	-	-
CCOC(=O)CC1C(=O)NCCN1C(=O)c1c(F)cccc1F (configuration not stated)	-	-	-	-	-
COCCCNC(=O)c1cn(C)c(=O)c2cc(OC)c(OC)cc12	-	100	-	?	-
Cc1oc2c(cc(NS(=O)(=O)c3cccs3)c3ccccc32)c1C(=O)OC(C)C	-	-	-	-	-
SMILES	NFkB transloc pot	TNFa cytotox	HUVEC tox IL1B	VCAM1 TNFa inh	NFkB transloc inh
COc1cc(NC(=O)c2ccc(COc3ccccc3Br)o2)cc(OC)c1OC	-	-	-	-	-
Cc1nn(Cc2c(F)c(F)c(F)c(F)c2F)c(C)c1NC(=O)c1c(-c2ccccc2)nn(-c2ccccc2)c1C	-	-	-	-	-
COc1cccc(COc2nc3c(c(=O)n(C)c(=O)n3C)n2C)c1	-	-	-	-	37.9
CCc1nnc(NC(=O)c2cccnc2)s1	147	-	-	-	-
COc1ccc2cc3cc(C(=O)NCCN4CCN(c5ccccc5F)CC4)oc3nc2c1	45	-	-	-	-
CCOc1ccc(C2/C(=C(\O)c3c(C)[nH]c(C(=O)OC)c3C)C(=O)C(=O)N2CCN(C)C)cc1 (configuration not stated)	-	-	-	92	-
COc1ccc(NS(=O)(=O)c2ccc(OCC(=O)N3CCOCC3)cc2)cc1	-	-	-	-	31
CC1CCN(c2oc(-c3cccc4ccccc34)nc2C#N)CC1	-	.	94	-	100
CCC(=O)NC(O)C(=O)c1ccc(C)cc1 (configuration not stated)	-	-	-	-	32
O=C(c1ccc2c(c1)OCCCO2)c1cccs1	-	-	-	-	-
O=C(c1ccco1)N1CCN(Cc2nnnn2CCc2ccccc2)CC1	-	-	-	-	-
